Data published in PubChem BioAssay (Tox21).
Results filed as inconclusive are left out. Where a call stands in place of a potency, no number is given. Unmarked numbers belong to inactive results. Calls of active or inactive are those of the source. Calls come from the whole dose curve; as a rule, active = well fitted cell-killing curve with a large enough effect in the repeat runs; inconclusive = weak or mixed curves, or effect the other way; inactive = flat fitted curve, though single readings scatter.

Legend:
[1] = cAMP Responsive Elements (CRE) small molecule antagonists, cell-based qHTS assay: qHTS cell viability counter screen (AID 2060913); note: nearly all actives have a fitted effect of over 40% in size
Procedure, shortened: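 CRE-bla HEK293T cells (2,000/well, 18 h) given compound plus NKH477 0.25 uM final for 3 h at 37C; viability counter-screen by CellTiter-Glo luminescence in same wells after 30 min.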

[2] = cAMP Responsive Elements (CRE) small molecule agonists, cell-based qHTS assay: qHTS cell viability counter screen (AID 2060914);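 note: viability read after 3 h of compound exposure; nearly all actives have a fitted effect of over 50% in size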
Procedure, shortened: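 Cells are seeded and incubated 18 h, treated with compounds in DMSO for 3 h, read for the bla reporter, then given CellTiter-Glo; luminescence is measured after 30 min at room temperature.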
Potency is the fitted concentration of half-maximal effect.

Structure (SMILES) | Potency [1] | Potency [2]
O=C1C(Cl)=C(Cl)C(=O)c2ccccc21 | inactive | inactive
NN=C(N)N | inactive | inactive
O=[N+]([O-])[O-].[Tl+] | inactive | inactive
COC(=O)[C@@H](N)CCCN/C(N)=N/[N+](=O)[O-] | inactive | inactive
Cc1ccc(C)c2ccccc12 | inactive | inactive
CCC/C(=N\OCC)C1=C(O)CC(CC(C)SCC)CC1=O (stereo not given) | inactive | inactive
C=CC(=O)N(C)C | inactive | inactive
BrC(Br)C(Br)(Br)Br | inactive | inactive
Oc1ccc(-c2ccccc2)cc1 | inactive | inactive
O=[N+]([O-])c1ccc(Oc2ccc(C(F)(F)F)cc2[N+](=O)[O-])cc1 | inactive | inactive
Nc1ccc(N=Nc2ccccc2)cc1 | inactive | inactive
Cn1cc(-c2ccccc2)c(=O)c(-c2cccc(C(F)(F)F)c2)c1 | inactive | inactive
Nc1ccc(Cl)cc1N | inactive | inactive
CCOC(=O)CBr | inactive | inactive
CCOP(=S)(OCC)SCSCC | inactive | inactive
CCCCOC(=O)c1ccccc1C(=O)OCCCC | inactive | inactive
NP(N)(=O)NC(=O)c1ccc(F)cc1 | inactive | inactive
CC(C)=CCN1CC[C@@]2(C)c3cc(O)ccc3C[C@@H]1[C@@H]2C | inactive | inactive
CC(C)OC(=O)Cc1ccccc1 | inactive | inactive
CCOC(=O)N(C)C(=O)CSP(=S)(OCC)OCC | inactive | inactive

Structure (SMILES) | Potency [1] | Potency [2]
C=CC(=O)OCC | inactive | inactive
CNC(=O)Oc1cc(C)cc(C(C)C)c1 | inactive | inactive
CC(C)Nc1nc(Cl)nc(NC(C)C)n1 | inactive | inactive
CCOP(=O)(N=C1SCCS1)OCC | inactive | inactive
CC(C)(CCl)C(=O)Cl | inactive | inactive
Cc1ccc(Cl)c(O)c1 | inactive | inactive
C=C(C#N)CCC#N | inactive | inactive
CN(C)C1CSSSC1 | inactive | inactive
CN(C)C(=O)Nc1ccc(Cl)cc1 | inactive | inactive
CCCCCCCCCCCCCCCCCCn1cc[n+](C)c1 | 27.1 µM (active) | 30.5 µM (active)
CCCOC(=O)Cc1ccc(OCC(=O)N(CC)CC)c(OC)c1 | inactive | inactive
Clc1ccc(Cl)c(Cl)c1 | inactive | inactive
O=C(N[C@H]1CN2CCC1CC2)c1ccc2c(c1)OCCO2 | inactive | inactive
Cc1cccc(OP(=O)(Oc2cccc(C)c2)Oc2cccc(C)c2)c1 | inactive | inactive
CCOP(=S)(OCC)Oc1ccc(S(C)=O)cc1 (stereo not given) | inactive | inactive
[Cl-].[Cl-].[Cl-].[Yb+3] | inactive | inactive
Oc1c(Br)cc(Br)cc1Br | inactive | inactive
O=CC=O | inactive | inactive
OCCOCCO | inactive | inactive
N#Cc1ccc(O)cc1 | inactive | inactive

Structure (SMILES) | Potency [1] | Potency [2]
Oc1ccc(Cl)cc1Cc1ccccc1 | inactive | inactive
CC(C)NCC(O)c1ccc(N)c(C#N)c1 (stereo not given) | inactive | inactive
CNC(=O)N(C)c1nnc(C(C)(C)C)s1 | inactive | inactive
CN/C(=N\[N+](=O)[O-])NCC1CCOC1 (stereo not given) | inactive | inactive
O=C(CBr)c1ccccc1 | inactive | inactive
O=C1C[C@@H]2OCC=C3CN4CC[C@]56c7ccccc7N1[C@H]5[C@H]2[C@H]3C[C@H]46 | inactive | inactive
Clc1cc(Cl)c(-c2cc(Cl)c(Cl)cc2Cl)cc1Cl | inactive | inactive
CC(C)(O)C(Cl)(Cl)Cl | inactive | inactive
Clc1cccc(C(Cl)(Cl)Cl)n1 | inactive | inactive
CCN(CC)C(C)C(=O)c1ccccc1 (stereo not given) | inactive | inactive
Cc1ccc(N)c(C)c1 | inactive | inactive
C[N+](C)(C)CC(=O)O | inactive | inactive
C=C(C)C(=O)OCCCCOC(=O)C(=C)C | inactive | inactive
COP(=O)(CCC(=O)NCO)OC | inactive | inactive
COc1cccc([C@@]2(O)CCCC[C@@H]2CN(C)C)c1 | inactive | inactive
FC(F)(F)c1cccc(C2=CCN(CCc3ccc4ccccc4c3)CC2)c1 | inactive | inactive
CCCCC(CC)C(=O)Cl (stereo not given) | inactive | inactive
ClC(Cl)Br | inactive | inactive
Cc1cc(OC(=O)N(C)C)nn1C(=O)N(C)C | inactive | inactive
C=CCO | inactive | inactive
